The source of these data is PubChem BioAssay.

“And” between values parts separate entries of the source, which are not always exact repeats. Equal entries are not always repeated. Inconclusive results are not listed. The source holds several records for some structures; these can differ, active in one and inactive in another. The source made the active and inactive calls.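 The calls were made as follows, unless noted: active = normalized viability below 100% at a tested concentration; inactive = the rest.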

In general, AC50 refers to the midpoint of the concentration-response curve, whichever way the signal moves. In general, IC50 refers to the concentration needed to halve the response being measured. The term viability denotes a read-out of living cells in per cent, often relative to untreated cells.

Experiment [1] in a line: growth inhibition of DIPG glioma cells, dose response, cell-based, SU-DIPG-XVII, MIPE5.0, CellTiter-Glo, qHTS (AID 1347060; cut-off not given, nearly all actives have AC50 up to about 26 µM;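 as to AC50: cells exposed to compound for 48 hours before viability readout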). The following applies: SU-DIPG-XVII viability, CellTiter-Glo ATP luminescence. On the technique in general: ATP-based viability assays read luminescence as a measure of living cells.
Experiment [2] is described as follows: growth inhibition of DIPG glioma cells, dose response, cell-based, JHH-DIPG-1, MIPE4.0, CellTiter-Glo, qHTS (AID 1347062; cut-off not given, nearly all actives have AC50 up to about 27 µM;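 as to AC50: cells exposed to compound for two days before readout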). The following applies: JHH-DIPG-1 viability, CellTiter-Glo ATP luminescence.
A short description of experiment [3]: growth inhibition of DIPG glioma cells, dose response, cell-based, SU-DIPG-IV, MIPE4.0, CellTiter-Glo, qHTS (AID 1347063; cut-off not given, nearly all actives have AC50 up to about 30 µM;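 also: compound exposure lasted 48 hours before the viability readout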). Conditions: SU-DIPG-IV viability, CellTiter-Glo ATP luminescence.
Experiment [4] in a line: growth inhibition of DIPG glioma cells, dose response, cell-based, SU-DIPG-XIII, MIPE5.0, CellTiter-Glo, qHTS (AID 1347064; cut-off not given, nearly all actives have AC50 up to about 23 µM;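 as to AC50: cells exposed to compound for 48 hours before the viability read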). The following applies: SU-DIPG-XIII viability, CellTiter-Glo ATP luminescence.
Experiment [5] in a line: SU-DIPG-VI glioma cell viability, MIPE4.0 library, CellTiter-Glo luminescence, qHTS (AID 1347066; cut-off not given, nearly all actives have AC50 up to about 30 µM;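 also: cells exposed to compound for 48 hours before readout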). Conditions: CellTiter-Glo ATP luminescence.
The nature of experiment [6]: JHH-DIPG-1 glioma cell viability, MIPE5.0 library, CellTiter-Glo luminescence, qHTS (AID 1347067; cut-off not given, nearly all actives have AC50 up to about 26 µM;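 also: cells exposed to compound for 48 hours before readout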). The following applies: JHH-DIPG-1 glioma viability, CellTiter-Glo ATP luminescence.
The nature of experiment [7]: SU-DIPG-XXV glioma cell viability, MIPE5.0 library, qHTS (AID 1347068; cut-off not given, nearly all actives have IC50 up to about 30 µM;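 as to IC50: cells exposed to compound for 48 hours before viability readout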). In general terms: Quantitative high-throughput screening tests each substance at several concentrations.
A short description of experiment [8]: viability loss in pontine glioma line – cell-based, SU-DIPG-XXV, MIPE5.0, CellTiter-Glo, qHTS, dose response (AID 1347065; cut-off not given, nearly all actives have AC50 up to about 26 µM;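 also: cells exposed to compound for 48 hours before ATP readout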). The following applies: CellTiter-Glo ATP luminescence.
Experiment [9] in a line: sensitizers of A549 cells to miR-34 induction, primary screen, imaging, A549 dox-inducible miR-34, nuclei and caspase counts (AID 1347080;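 active = compounds whose cell count with miR-34 switched on is under 0.7 times the count with it off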). The following applies: A549 miR-34 inducible, Hoechst nuclei count, 48 h.
Experiment [10] in a line: modifiers of HSF1 nuclear foci, imaging, Selleck Cancer Library (AID 1347162; in the data active = plate-normalised HSF1 focus index below about 0.46). Conditions: human cells, at 10 µM; SSMD: measured here: HSF1 foci SSMD mean; cell count: measured here: cell number; plate-normalised HSF1 focus index: stronger effect = lower value.
Experiment [11] in a line: survival rescue of mitochondrial mutant cells in low glucose, primary screen, MELAS cybrids, Rieske KO mouse fibroblasts, CellTiter-Glo (AID 1508586;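 active = mean z-score across replicates of 1.96 or higher in either the MELAS or the Rieske mutant cell line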;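 also: z relative to plate mean and SD of compound and empty wells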).
The nature of experiment [12]: ovarian cancer cell viability with rucaparib, profiling panel, oncology-focused library, rucaparib conditional (AID 1508598). Conditions: patient-derived ovarian cancer cells, CellTiter-Glo viability, 144 h, stronger effect = lower value.
Where [13] appears, read: stronger effect = lower value, cell number ratio, induced over uninduced.
The mark [14] stands for this setting: measured here: relative caspase fold change +Dox/-Dox.
[15] abbreviates: measured here: total cells with miR-34 induction, stronger effect = lower value.
Setting [16] is: measured here: total cells without miR-34 induction.

Regarding `O=C(O)C1=CO[C@@H](O[C@@H]2O[C@H](CO)[C@@H](O)[C@H](O)[C@H]2O)[C@@H]2C(CO)=CC[C@H]12`, the outcome in experiment [1], in experiment [2], in [3], in [4], in experiment [5] and in [6] was inactive. In addition, the compound was classed as inactive in [7].

For the compound `COc1cc2nc(-c3cc(F)ccc3O)nc(N[C@@H]3CNC[C@H]3C(C)(C)O)c2cc1OC`, the AC50 was 9.34 µM (active) in experiment [1]; 10.5 µM (active) in [2]; 9.35 µM (active) in experiment [3]; 5.25 µM (active) in [4]; 4.17 µM (active) in [8]; 8.33 µM (active) in experiment [6]. The IC50 in experiment [7] was 4.17 µM (active).

Take `COc1ccc(/C=C\c2cc(OC)c(OC)c(OC)c2)cc1O`: the AC50 in experiment [1] is 0.00662 µM (active); in [2], 0.00833 µM (active); in experiment [4], 0.0186 µM (active); in experiment [8] it was 0.0105 µM (active); in experiment [6] it was 0.0105 µM (active). Moreover, the outcome in experiment [3] was inactive. For the same compound, the IC50 in [7] is 0.0148 µM (active). In addition, the fold change in [9] (setting [13]) is 1.24 (inactive); in experiment [9] (setting [14]), 0.571. Besides, the cell count in experiment [9] (setting [15]) was found to be 1250; in [9] (setting [16]), 1010; in experiment [10] it was 6590. This compound also registered an SSMD in experiment [10] of 0.749. Besides, the plate-normalised HSF1 focus index in experiment [10] is 1.05 (inactive).

On to `Oc1ccc(-c2ccc(-c3cc(Nc4cccc(CNC5CC5)c4)n[nH]3)cc2)c(O)c1`, for which the AC50 in experiment [1] was 6.61 µM (active); in experiment [2] it was 1.66 µM (active); in [3] it was 4.69 µM (active); in experiment [4], 13.2 µM (active); in experiment [8], 7.42 µM (active); in experiment [5] it was 16.6 µM (active). The IC50 in [7] is 26.3 µM (active).

Turning to `CN(c1ncccc1CNc1nc(Nc2ccc3c(c2)CC(=O)N3)ncc1C(F)(F)F)S(C)(=O)=O`, the AC50 in [1] was 5.25 µM (active); in [2], 5.9 µM (active); in experiment [3], 4.18 µM (active); in [4], 8.33 µM (active); in experiment [8], 3.72 µM (active); in experiment [6] it was 8.33 µM (active). In experiment [7], the IC50 is 11.8 µM (active). Also, the fold change in experiment [9] (setting [13]) is 0.847 (inactive) and 0.961 (inactive) and 0.946 (inactive); in experiment [9] (setting [14]), 0.469 and 1.06 and 0.671. The cell count in experiment [9] (setting [15]) is 1490 and 1380 and 1080; in experiment [9] (setting [16]), 1760 and 1430 and 1140; in experiment [10] it was 4390. In experiment [10], this compound showed an SSMD of -7.81. Besides, the plate-normalised HSF1 focus index in experiment [10] was 0.528 (inactive). Further, the z-score in experiment [11] (MELAS cybrid survival, CellTiter-Glo 48 h, stronger effect = higher value) was -0.34 (inactive) and -0.161 (inactive) and 2.09 (active); in experiment [11] (Rieske KO mouse fibroblast survival, CellTiter-Glo 72 h), -0.291 and -0.23 and -5.55. Also, the viability in experiment [12] (at 0.000305 µM, OCI-C5x cells, with rucaparib 10 µM, 100% = cells with rucaparib alone) was 100% (inactive); in [12] (at 0.000305 µM, OCI-C5x cells, without rucaparib) it was 125% (inactive); in experiment [12] (at 0.000305 µM, OCI-P5x cells, with rucaparib 20 µM, 100% = cells with rucaparib alone), 105% (inactive); in experiment [12] (at 0.000305 µM, OCI-P5x cells, without rucaparib) it was 110% (inactive); in [12] (at 0.00122 µM, OCI-C5x cells, with rucaparib 10 µM, 100% = cells with rucaparib alone), 110% (inactive); in experiment [12] (at 0.00122 µM, OCI-C5x cells, without rucaparib), 111% (inactive). The viability in [12] (at 0.00122 µM, OCI-P5x cells, with rucaparib 20 µM, 100% = cells with rucaparib alone) was 110% (inactive); in experiment [12] (at 0.00122 µM, OCI-P5x cells, without rucaparib), 110% (inactive); in experiment [12] (at 0.00488 µM, OCI-C5x cells, with rucaparib 10 µM, 100% = cells with rucaparib alone), 106% (inactive); in experiment [12] (at 0.00488 µM, OCI-C5x cells, without rucaparib), 130% (inactive); in experiment [12] (at 0.00488 µM, OCI-P5x cells, with rucaparib 20 µM, 100% = cells with rucaparib alone), 99.2% (active); in experiment [12] (at 0.00488 µM, OCI-P5x cells, without rucaparib) it was 108% (inactive). Besides, the viability in [12] (at 0.0195 µM, OCI-C5x cells, with rucaparib 10 µM, 100% = cells with rucaparib alone) is 115% (inactive); in [12] (at 0.0195 µM, OCI-C5x cells, without rucaparib), 122% (inactive).
